Sampled rows, rich in hits. Any-hit rate of the full collection: about 11%.
HP1b binding inh = HP1-beta chromodomain-methylated histone interaction inhibition | P83916 | AlphaScreen HP1-beta / biotin-H3K9me3 peptide binding | Potency, µM (top dose mostly 114 µM), for inactives: at the highest dose activity change, negative = inhibition, actives largely listed as inhibitors | hit rate 0.56% among 390,000; further: nearly all actives have a fitted effect of over 70% in size
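AlphaScreen: HP1-beta (50 nM) preformed 30 min with biotin-H3(1-18)K9me3 peptide (50 nM) in PBS pH 7.4, 0.01% Tween-20. Compound added for 30 min at RT, then streptavidin donor/nickel chelate acceptor beads (10 ug/mL) for 30 min.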
JMJD2A Tudor inh = JMJD2A Tudor domain (human) inhibition; O75164; Potency, µM (highest dose often 114 µM), for inactives: at the top dose activity change, negative = inhibition, most hits filed as inhibitors; hit rate 4.4% among 390,000; AlphaScreen JMJD2A-Tudor / H3K4me3 peptide binding; further: on the % scale 0 is the no-effect control and ±100 the full control effect; nearly all actives have a fitted effect of over 50% in size
Target sequence (O75164 whole entry, looked up, the tested form may be a part): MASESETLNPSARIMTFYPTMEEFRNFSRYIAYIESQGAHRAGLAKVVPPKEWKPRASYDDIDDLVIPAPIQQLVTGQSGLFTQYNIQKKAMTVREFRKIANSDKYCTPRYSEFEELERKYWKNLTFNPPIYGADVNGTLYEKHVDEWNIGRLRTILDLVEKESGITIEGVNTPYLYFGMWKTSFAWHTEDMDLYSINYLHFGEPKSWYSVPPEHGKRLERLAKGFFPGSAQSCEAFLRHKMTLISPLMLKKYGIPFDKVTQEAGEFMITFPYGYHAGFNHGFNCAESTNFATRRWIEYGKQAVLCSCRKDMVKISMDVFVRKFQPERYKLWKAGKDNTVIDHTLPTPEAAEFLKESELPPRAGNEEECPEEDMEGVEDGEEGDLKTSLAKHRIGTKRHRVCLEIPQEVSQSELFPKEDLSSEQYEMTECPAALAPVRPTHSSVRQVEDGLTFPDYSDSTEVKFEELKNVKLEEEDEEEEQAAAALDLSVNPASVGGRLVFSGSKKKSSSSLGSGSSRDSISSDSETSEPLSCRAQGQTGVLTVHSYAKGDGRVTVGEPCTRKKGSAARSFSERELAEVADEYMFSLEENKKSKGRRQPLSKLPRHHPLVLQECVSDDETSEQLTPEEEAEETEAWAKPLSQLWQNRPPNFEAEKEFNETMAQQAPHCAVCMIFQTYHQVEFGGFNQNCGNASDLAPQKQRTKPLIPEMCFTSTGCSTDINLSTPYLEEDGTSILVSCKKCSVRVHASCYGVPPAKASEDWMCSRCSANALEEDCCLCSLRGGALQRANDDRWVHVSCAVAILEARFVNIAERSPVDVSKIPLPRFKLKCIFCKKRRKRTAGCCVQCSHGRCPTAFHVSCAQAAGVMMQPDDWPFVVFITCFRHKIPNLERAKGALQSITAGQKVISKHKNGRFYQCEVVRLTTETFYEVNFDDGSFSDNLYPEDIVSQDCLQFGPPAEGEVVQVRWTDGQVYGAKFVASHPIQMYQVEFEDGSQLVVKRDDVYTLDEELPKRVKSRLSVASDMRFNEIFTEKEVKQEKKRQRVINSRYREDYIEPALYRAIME
L3MBTL1 block = L3MBTL1 (human) inhibition | Q9Y468 | AlphaScreen L3MBTL1–H3K9me1 peptide binding | Potency, µM (doses to about 57.1 µM), inactives show at the highest dose activity, negative = inhibition, most hits filed as inhibitors | hit rate 0.66% among 230,000; further: on the % scale 0 is the no-effect control and ±100 the full control effect; nearly all actives have a fitted effect of over 60% in size
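AlphaScreen assay: L3MBTL1 (50 nM final) was preincubated 30 min at room temperature with biotinylated H3(1-15)K9me1 peptide (75 nM final), then 30 min with library compounds; streptavidin donor and nickel chelate acceptor beads (10 ug/mL final) added, 30 min dark.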
BAZ2B inh = blocks human BAZ2B | Q9UIF8 | AlphaScreen BAZ2B-H3K14Ac peptide displacement | Potency, µM (series often up to 114 µM), for the others: top-dose activity change, negative = inhibition, most hits filed as inhibitors | hit rate 4.4% among 360,000 | AID 504333; further: on the % scale 0 is the no-effect control and ±100 the full control effect; nearly all actives have a fitted effect of over 60% in size
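BAZ2B 50 nM plus b-H3(5-23)K14Ac 50 nM, PBS pH 7.4/0.01% Tween-20, 30 min RT; compound added (max 110 uM), 30 min RT; streptavidin donor/Ni-chelate acceptor beads 10 ug/mL final, 20 min dark; AlphaScreen read.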
G9a inh = blocks human histone lysine methyltransferase G9a; hit rate 8.8% among 350,000; Potency, µM (doses to about 102 µM), inactives show at the top dose activity, negative = inhibition, hits mostly inhibitors; Q96KQ7; G9a H3K9 monomethylation, AlphaScreen, 2 h; further: on the % scale 0 is the no-effect control and ±100 the full control effect; nearly all actives have a fitted effect of over 75% in size
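AlphaScreen detection with an anti-monomethyl H3K9 antibody quantified product after a 2 h room-temperature reaction containing 500 nM biotinylated H3K9 peptide, 20 µM SAM and 20 nM enzyme, which had been preincubated 15 min with compound.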
An asterisk follows results filed as active; [ ] = remark or other dose. The call rests on the fitted dose curve; in most records, active means well fitted inhibition curve with a large enough effect; inconclusive means small, poorly fitted or top-dose-only effect; inactive means no such curve, though single readings can be large or run the other way. Potency means the concentration at half of the fitted maximal effect.

For Cc1ccn2c(NC(=O)c3cccc(Cl)c3)c(-c3ccccc3)nc2c1 the results were HP1b binding inh 21%, JMJD2A Tudor inh -25%, BAZ2B inh 16% and G9a inh 9%[59 µM].
`CC(c1ccc(F)cc1)n1c(Cn2ncc3ccccc3c2=O)n[nH]c1=S` (stereo not drawn) gave HP1b binding inh 10%, JMJD2A Tudor inh 13µM*, L3MBTL1 block 10%, BAZ2B inh 1% and G9a inh 48%.
Screening Cc1nc(Nc2cc(F)ccc2C)c2nnn(Cc3ccccc3)c2n1 returned HP1b binding inh 19%, JMJD2A Tudor inh inconclusive, L3MBTL1 block 10% and BAZ2B inh 15%.
`COc1ccc(CN2CCN(CC3CC3)CC2CCO)cc1C` (stereo not drawn) gave HP1b binding inh 42%, JMJD2A Tudor inh -16%, L3MBTL1 block 1%, BAZ2B inh -12% and G9a inh 4%.
COc1cccc(OC)c1-c1nn2c(-c3ccco3)nnc2s1 was read as HP1b binding inh 31%, JMJD2A Tudor inh -2%, L3MBTL1 block -17%, BAZ2B inh 5% and G9a inh 35µM*.
CC(C)(C)NC(=O)C(=O)NNC(=O)c1ccccc1 was read as HP1b binding inh 16%, JMJD2A Tudor inh 8.9µM*, L3MBTL1 block 2%, BAZ2B inh inconclusive and G9a inh inconclusive.
For Cn1c(Cc2ccccc2)nnc1SCC(=O)Nc1ccccc1 the results were HP1b binding inh 14%, JMJD2A Tudor inh -14%, L3MBTL1 block 6%, BAZ2B inh -15% and G9a inh 22%.
CC(C)C(=O)NC(=S)/C=C1/N(C)c2ccccc2C1(C)C was read as HP1b binding inh 50µM*, JMJD2A Tudor inh 40µM*, L3MBTL1 block -13%, BAZ2B inh 32µM* and G9a inh 40µM*.
CCC(C)(C)NC(=O)c1cccc(NC(=O)C(C)C)c1 was read as HP1b binding inh -12%, JMJD2A Tudor inh 40µM*, L3MBTL1 block 1% and BAZ2B inh 2%.
CN1C(=O)/C(=C/c2ccccc2OCc2ccccc2)NC1=S was read as HP1b binding inh 5%, JMJD2A Tudor inh -22%, L3MBTL1 block -8%, BAZ2B inh inconclusive and G9a inh inconclusive.
For CCOC(=O)N1CCN(CCC(=O)c2ccc(Cl)cc2)CC1 the results were HP1b binding inh 18%, JMJD2A Tudor inh -14%, L3MBTL1 block 7%[11.4 µM], BAZ2B inh 22% and G9a inh inconclusive.
Screening COc1ccc(CNC(=O)CCc2nc(-c3ccc(C)cc3)no2)c(OC)c1 returned HP1b binding inh 44%, JMJD2A Tudor inh 5%, BAZ2B inh 0% and G9a inh 4%[59 µM].
`Cc1cccc(OCc2nc(-c3ccccn3)n[nH]2)c1` gave HP1b binding inh 46%, JMJD2A Tudor inh 13µM*, BAZ2B inh 8.9µM* and G9a inh 23%[59 µM].
For O=C(/C=C/c1ccco1)Nc1ccc(Oc2ccc(Cl)cc2)cc1 the results were HP1b binding inh 22%, JMJD2A Tudor inh 11%, L3MBTL1 block -3%, BAZ2B inh inconclusive and G9a inh 34%[0.501 µM].
For O=C(CCNS(=O)(=O)c1ccc(Br)cc1)NCCc1ccccc1 the results were HP1b binding inh 25%, JMJD2A Tudor inh -8%, BAZ2B inh -6%[57.1 µM] and G9a inh -15%.
For COc1cc(C(=O)NC(=S)Nc2ccc(N3CCCC3)cc2)cc(OC)c1OC the results were HP1b binding inh 10%, JMJD2A Tudor inh -31%, L3MBTL1 block -10%, BAZ2B inh inconclusive and G9a inh 32µM*.
CC(C)(c1cc(Cl)c(O)c(CN2CCOCC2)c1)c1cc(Cl)c(O)c(CN2CCOCC2)c1 was read as HP1b binding inh -14%[57 µM] and JMJD2A Tudor inh -33%.
Screening CCCN(CCC)C(=O)c1c[nH]c2ccc(S(=O)(=O)N(C)c3ccc(Cl)cc3)cc2c1=O returned HP1b binding inh 56%, JMJD2A Tudor inh -13%, BAZ2B inh 0% and G9a inh -4%[59 µM].
`COc1ccc(N2CCN(CCCNC(=O)c3cc4sccc4n3C)CC2)cc1` gave HP1b binding inh -52%, JMJD2A Tudor inh 32µM*, L3MBTL1 block inconclusive, BAZ2B inh 40µM* and G9a inh 14µM*.
